Among the test systems are SK-MEL-2 melanoma; EKVX NSCLC; SN12C renal; UO-31 renal; TK-10 renal; ACHN renal; CAKI-1 renal; A498 renal; CCRF-CEM leukemia; MOLT-4 leukemia; SR leukemia; RPMI-8226 leukemia; OVCAR-5 ovarian; OVCAR-4 ovarian; SK-OV-3 ovarian; IGROV1 ovarian; OVCAR-3 ovarian; HS 578T breast; NCI/ADR-RES ovarian.
What all share (assay): NCI-60 one-dose screen, 48 h (100 = growth as untreated, 0 = no growth, -100 = all killed)
What all share (details): 10 µM unless noted

Molecules are shown by their SMILES. About 83,000 compounds went through this panel and 20% of them were active in at least one assay; those are over-represented in the sample as a whole.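 Method: cells in 96-well plates; compound added at one concentration; 48 h incubation; percent growth measured; values under 10 scored active.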 A number with no mark means an inactive call. Activity calls are given as the source filed them.

For the compound `c1cc(NCCc2ccncc2)nc(-n2cnc3ccccc32)c1`, the growth in the test with SK-MEL-2 melanoma is 86.8%; in the test on EKVX NSCLC, 102%; in the test on SN12C renal it was 90.4%; in the test on UO-31 renal it was 74.9%; with TK-10 renal, 86.9%; in the test with ACHN renal, 65.4%. Further, the growth was 81.2% in the test on CAKI-1 renal; 69.3% with A498 renal; 99.8% in the test with CCRF-CEM leukemia; 86.4% with MOLT-4 leukemia; 58.2% in the test on SR leukemia; 68.5% with RPMI-8226 leukemia. The growth in the test with OVCAR-5 ovarian was 98%; in the test with OVCAR-4 ovarian it was 96.7%; with SK-OV-3 ovarian, 97.2%; in the test with IGROV1 ovarian it was 73.1%; in the test on OVCAR-3 ovarian, 96.2%; with HS 578T breast, 98.2%. Also, the growth in the test with NCI/ADR-RES ovarian is 90.7%.
As to `Nc1ccccc1-c1cc2c(c3c1[nH]c1ccccc13)CCCCC2`, the growth in the test with SK-MEL-2 melanoma was 92.5%; with EKVX NSCLC, 89.9%; in the test on SN12C renal, 99.7%; in the test with UO-31 renal it was 96.7%; in the test on TK-10 renal, 101%; in the test with ACHN renal, 107%. In addition, the growth with CAKI-1 renal was 114%; in the test on A498 renal, 119%; in the test on CCRF-CEM leukemia, 93.1%; in the test on MOLT-4 leukemia, 90.8%; with SR leukemia it was 94.2%; with RPMI-8226 leukemia it was 99.3%. The growth in the test with OVCAR-5 ovarian was 108%; in the test on OVCAR-4 ovarian, 105%; in the test with SK-OV-3 ovarian, 115%; in the test with IGROV1 ovarian, 97%; in the test with OVCAR-3 ovarian, 102%; in the test with HS 578T breast, 95.2%. Also, in the test with NCI/ADR-RES ovarian, the growth was 94.8%.
For `CCOC(=O)c1c(C)nc2c(c1N)CC(=O)N2Cc1ccc(F)cc1`, the growth with SK-MEL-2 melanoma was 92.6%; in the test on EKVX NSCLC, 94.9%; in the test with SN12C renal, 93.2%; in the test with UO-31 renal, 88.6%; with TK-10 renal it was 97.3%; in the test on ACHN renal it was 95.7%. For the same compound, the growth with CAKI-1 renal is 92.9%; with A498 renal, 64.1%; in the test with CCRF-CEM leukemia, 85.3%; with MOLT-4 leukemia, 85%; in the test with SR leukemia it was 99.5%; in the test with RPMI-8226 leukemia it was 80.1%. The growth was 103% in the test on OVCAR-5 ovarian; 94.7% in the test on OVCAR-4 ovarian; 95% in the test with SK-OV-3 ovarian; 104% with IGROV1 ovarian; 99.5% in the test on OVCAR-3 ovarian; 91.5% in the test on HS 578T breast. Also, the growth in the test with NCI/ADR-RES ovarian is 99%.
For `c1ccc2cc(C[n+]3ccn(CCCCCCn4cc[n+](Cc5ccc6ccccc6c5)c4)c3)ccc2c1`, the growth with SK-MEL-2 melanoma was 36%; in the test on EKVX NSCLC it was 37.3%; in the test with SN12C renal, 34.9%; with UO-31 renal, 97.2%; with TK-10 renal it was 83.1%; in the test with ACHN renal it was 72.5%. For the same compound, the growth was 95.4% in the test with CAKI-1 renal; 10% with A498 renal; 84.2% in the test on CCRF-CEM leukemia; 74.9% in the test with MOLT-4 leukemia; 69% with SR leukemia; 65.5% with RPMI-8226 leukemia. The growth in the test with OVCAR-5 ovarian is 60.4%; with OVCAR-4 ovarian it was 40.8%; with SK-OV-3 ovarian, 55.6%; in the test on IGROV1 ovarian, 58.1%; in the test on OVCAR-3 ovarian it was 62.4%; in the test on HS 578T breast, 68.5%. The growth with NCI/ADR-RES ovarian is 100%.
Take `Cc1nn(-c2ccccc2)c2c1N=c1s/c(=C\c3ccc(C(F)(F)F)cc3)c(=O)n1CN2`: the growth is 47.1% in the test with SK-MEL-2 melanoma; 59.3% in the test with EKVX NSCLC; 71.4% in the test on SN12C renal; 43.4% with UO-31 renal; 80% in the test on TK-10 renal; 59.8% in the test on ACHN renal. In addition, the growth in the test with CAKI-1 renal was 59.9%; in the test with A498 renal, 63.5%; with CCRF-CEM leukemia, 38.3%; in the test on MOLT-4 leukemia, 98.8%; in the test with SR leukemia, 97.9%; with RPMI-8226 leukemia, 16.2%. Also, the growth is 93.4% in the test on OVCAR-5 ovarian; 51.2% in the test on OVCAR-4 ovarian; 91.5% in the test on SK-OV-3 ovarian; 68.3% in the test with IGROV1 ovarian; 138% with OVCAR-3 ovarian; 96.9% in the test on HS 578T breast. In addition, the growth in the test on NCI/ADR-RES ovarian is 40.4%.
As for `O=C(Nc1ccc(OS(=O)(=O)c2ccc(F)cc2)cc1)c1ccc(Cl)cc1`, the growth is 90.6% in the test on SK-MEL-2 melanoma; 101% in the test on EKVX NSCLC; 95.7% in the test on SN12C renal; 92.5% in the test on UO-31 renal; 95.6% in the test with TK-10 renal; 103% in the test on ACHN renal. In addition, the growth in the test with CAKI-1 renal is 105%; in the test on A498 renal it was 82.9%; in the test on CCRF-CEM leukemia it was 98.7%; in the test with MOLT-4 leukemia, 89.1%; in the test on SR leukemia it was 91.4%; with RPMI-8226 leukemia it was 94.2%. The growth in the test with OVCAR-5 ovarian is 102%; in the test on OVCAR-4 ovarian, 106%; in the test on SK-OV-3 ovarian, 105%; in the test with IGROV1 ovarian, 95.7%; in the test with OVCAR-3 ovarian, 102%; in the test on HS 578T breast it was 104%. Moreover, in the test with NCI/ADR-RES ovarian, the growth is 93.1%.
Consider `Cc1ccc2c(-c3cc(-c4ccccc4)nc(N)c3C#N)cc(=O)oc2c1`, for which the growth with SK-MEL-2 melanoma is 97.1%; with EKVX NSCLC it was 113%; in the test on SN12C renal it was 91.2%; in the test on UO-31 renal it was 86.3%; in the test with TK-10 renal, 101%; with ACHN renal, 99.3%. Moreover, the growth was 100% in the test on CAKI-1 renal; 63.6% in the test with A498 renal; 105% in the test on CCRF-CEM leukemia; 94.5% with MOLT-4 leukemia; 100% in the test with SR leukemia; 101% with RPMI-8226 leukemia. Also, the growth in the test with OVCAR-5 ovarian was 96.9%; in the test with OVCAR-4 ovarian, 114%; in the test with SK-OV-3 ovarian it was 104%; with IGROV1 ovarian it was 110%; in the test with OVCAR-3 ovarian it was 106%; in the test with HS 578T breast it was 90.2%. Besides, the growth in the test on NCI/ADR-RES ovarian is 95.2%.
As for `CCCCCCNC(=O)Oc1ccc(/C(=C(\C)c2ccc(OC)cc2)c2ccc(OCCN3CCCCC3)cc2)cc1`, the growth with SK-MEL-2 melanoma was 69.2%; with EKVX NSCLC, 74%; with SN12C renal, 74.3%; in the test with UO-31 renal it was 21.6%; in the test with TK-10 renal, 102%; in the test on ACHN renal it was 84.2%. Further, the growth is 72.3% in the test with CAKI-1 renal; 88.1% with A498 renal; 66.5% in the test with CCRF-CEM leukemia; 41.8% in the test with MOLT-4 leukemia; 0.84% (active) in the test with SR leukemia; 44.7% in the test with RPMI-8226 leukemia. In addition, the growth with OVCAR-5 ovarian is 82.6%; in the test on OVCAR-4 ovarian, 63.1%; in the test with SK-OV-3 ovarian, 70%; with IGROV1 ovarian it was 53.8%; in the test on OVCAR-3 ovarian it was 80.9%; with HS 578T breast it was 65.7%. For the same compound, in the test on NCI/ADR-RES ovarian, the growth is 75.8%.

The values are drawn from PubChem BioAssay (NCI).
